Experimental data as given in paper PMC5540273 (PLoS ONE, 2017).

Legend:
Conditions in all cases: concentration: 1 μM, replicates: in singlicate; n = 1
[1] = system: MAPKAPK5
[2] = system: MARK1
[3] = system: MARK2
[4] = system: MARK3
[5] = system: MARK4
[6] = system: MAST1
[7] = system: T1, MEK1
T1 construct: gene MAP2K1

[8] = system: T2, MEK2
T2 construct: gene MAP2K2

[9] = system: T3, MEK3
T3 construct: gene MAP2K3

[10] = system: T4, MEK4
T4 construct: gene MAP2K4
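Note: KINOMEscan kinase panel screen.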

| SMILES | %Inh [1] [%] | %Inh [2] [%] | %Inh [3] [%] | %Inh [4] [%] | %Inh [5] [%] | %Inh [6] [%] | %Inh [7] [%] | %Inh [8] [%] | %Inh [9] [%] | %Inh [10] [%] |
| --- | --- | --- | --- | --- | --- | --- | --- | --- | --- | --- |
| CN(c1ccc(F)c(NC(=O)c2cccc(OC(C)(C)C#N)c2Cl)c1)c1ccc2nc(NC(=O)C3CC3)sc2n1 | 0 | 0 | 0 | 0 | 0 | 40 | 61 | 49 | 0 | 26 |
| Cl.N#CCc1ccc(Nc2nccc(Nc3ccc(Oc4ccccc4)cc3)n2)cc1 [GW639905] | 0 | 0 | 0 | 0 | 0 | 0 | 2 | 12 | 0 | 22 |
| O=C(O)C(F)(F)F.O=c1[nH]ccc2nc(N[C@@H]3CCNC3)nc(Nc3cc(Cl)cc(Cl)c3)c12 [GSK2188764] | 47 | 52 | 87 | 85 | 41 | 28 | 79 | 84 | 88 | 72 |
| CC(C)(C)c1ccc(C(=O)Nc2cn3cc(-n4ccnc4)ccc3n2)cc1 | 0 | 0 | 3 | 0 | 0 | 38 | 5 | 6 | 0 | 38 |
| Cc1ccc(NC(=O)c2cccc(N3CCCCC3)c2)cc1-c1ccc(C(=O)NCC2CC2)cc1 [GSK1917008] | 0 | 0 | 0 | 20 | 10 | 0 | 0 | 0 | 0 | 8 |
| O=C1NC(=O)C(c2ccccc2Cl)=C1Nc1cccc(Cl)c1 [SB-342409] | 0 | 0 | 0 | 2 | 0 | 0 | 2 | 5 | 0 | 0 |
| COc1cccc(C2=C(Nc3cccc(O)c3)C(=O)NC2=O)c1 [SB-390771] | 0 | 0 | 0 | 1 | 8 | 4 | 0 | 0 | 0 | 0 |
| O=C(Nc1n[nH]c2cc(-c3cccs3)ccc12)C1CC1 [SB-731284] | 4 | 47 | 21 | 0 | 35 | 6 | 47 | 24 | 51 | 46 |
| CS(=O)(=O)c1cccc(CNc2nc(Nc3ccc4c(c3)CCC(=O)N4)ncc2C(F)(F)F)c1 | 0 | 35 | 16 | 56 | 46 | 0 | 0 | 58 | 61 | 56 |
| COc1cc(Nc2nccc(N3CCC(NC(=O)Nc4ccc5c(c4)OCO5)C3)n2)cc(OC)c1OC (stereo not drawn) [GSK1379766] | 0 | 4 | 0 | 0 | 1 | 0 | 0 | 0 | 2 | 8 |
| CN(c1ccc(NC(=O)N2CCN(CCCN3CCOCC3)CC2)cc1)c1ccnc(Nc2ccc(CS(C)(=O)=O)cc2)n1.Cl [GW830899] | 0 | 0 | 1 | 1 | 30 | 0 | 0 | 23 | 0 | 0 |
| O=C(Nc1n[nH]c2nc(-c3cccc(O)c3)ccc12)C1CC1 [SB-711805] | 3 | 31 | 30 | 0 | 0 | 42 | 10 | 10 | 41 | 12 |
| CN(c1ccc2c(c1)nc(NCc1ccccc1)n2C)c1ccnc(Nc2ccc(CS(C)(=O)=O)cc2)n1.Cl [GW811603] | 0 | 30 | 0 | 0 | 5 | 31 | 0 | 0 | 51 | 34 |
| COc1cc(Nc2ccnc3cc(-c4ccncc4)ccc23)cc(OC)c1OC.Cl [GW494610] | 0 | 1 | 0 | 0 | 9 | 15 | 14 | 0 | 0 | 27 |
| CCn1c(-c2nonc2N)nc2c(-c3ccccc3)ncc(OCCCN)c21.O=C(O)C(F)(F)F.O=C(O)C(F)(F)F [GSK260205] | 0 | 0 | 0 | 0 | 0 | 28 | 0 | 0 | 0 | 13 |
| CCn1cnc2c(NCc3ccccc3)ncnc21 [SKF-96418] | 0 | 3 | 0 | 27 | 14 | 67 | 20 | 37 | 40 | 23 |
| Cn1cc(-c2ccc3c(c2)CCN3C(=O)Cc2cc(F)cc(F)c2F)c2c(N)ncnc21 [GSK2634140] | 0 | 0 | 0 | 0 | 0 | 0 | 0 | 0 | 0 | 37 |

| SMILES | %Inh [1] [%] | %Inh [2] [%] | %Inh [3] [%] | %Inh [4] [%] | %Inh [5] [%] | %Inh [6] [%] | %Inh [7] [%] | %Inh [8] [%] | %Inh [9] [%] | %Inh [10] [%] |
| --- | --- | --- | --- | --- | --- | --- | --- | --- | --- | --- |
| Cc1ccc(-c2ccc3occ(-c4ccc(S(C)=O)cc4)c3c2)nn1 (stereo not drawn) | 0 | 0 | 14 | 16 | 4 | 0 | 0 | 4 | 0 | 0 |
| Cc1ccc(NC(=O)c2ccc(Cl)c(Cl)c2)cc1-c1ccc(C(=O)Nc2ccncc2)cc1 [GSK1398460] | 0 | 7 | 0 | 0 | 16 | 0 | 0 | 0 | 0 | 0 |
| CN(C)CCOc1ccc(-c2cc(-c3ccc(Cl)c(O)c3)c(-c3ccncc3)[nH]2)cc1.Cl.Cl [SB-684387] | 29 | 0 | 14 | 14 | 0 | 52 | 0 | 35 | 5 | 10 |
| Cc1ccc(NC(=O)c2ccnc(N3CCCCC3)c2)cc1-c1ccc(C(=O)NCC2CC2)cc1 [GW775610] | 5 | 0 | 14 | 0 | 2 | 37 | 4 | 0 | 45 | 0 |
| Nc1ncnc2scc(-c3ccc(NC(=O)Cc4cc(F)ccc4F)cc3)c12.O=C(O)C(F)(F)F [SB-731254-M] | 10 | 27 | 31 | 0 | 6 | 21 | 24 | 19 | 23 | 18 |
| COC(=O)Nc1nc2ccc(Oc3ccc(NC(=O)Nc4cc(C(F)(F)F)ccc4F)cc3)cc2[nH]1.Cl [GW654607] | 0 | 0 | 0 | 0 | 0 | 0 | 0 | 0 | 0 | 15 |
| Nc1ncc(-c2cn[nH]c2)c2scc(-c3ccc4c(c3)CCN4C(=O)Cc3ccccc3)c12 [GSK2593067] | 0 | 0 | 7 | 0 | 7 | 0 | 0 | 0 | 0 | 60 |
| COC(=O)Nc1nc2ccc(Oc3ccc(CC(=O)Nc4cc(C(F)(F)F)ccc4F)cc3)cc2[nH]1 [GW680903] | 0 | 0 | 100 | 5 | 0 | 0 | 0 | 0 | 0 | 29 |
| Nc1cccc(-c2ccc3c(N)n[nH]c3c2)c1 [GSK2193613] | 0 | 0 | 0 | 0 | 0 | 0 | 53 | 39 | 0 | 12 |
| CCNc1nccc(-c2c(-c3ccc(F)cc3)ncn2C2CCN(C)CC2)n1 | 0 | 0 | 0 | 0 | 0 | 46 | 4 | 15 | 0 | 0 |
| Cl.Cl.NC(CNC(=O)c1cc(Br)c(-c2ccnc3[nH]ccc23)s1)c1ccccc1 (stereo not drawn) [GSK1322949] | 0 | 0 | 22 | 0 | 0 | 29 | 0 | 0 | 74 | 57 |
| COc1ccc(C)c(Nc2ccnc(Nc3ccc(-c4cnc[nH]4)cc3)n2)c1.Cl [GW784041] | 0 | 9 | 0 | 14 | 24 | 0 | 31 | 55 | 0 | 0 |
| COc1cccc(CC(=O)N2CCc3cc(-c4cn(C)c5ncnc(N)c45)ccc32)c1 [GSK2608899] | 0 | 0 | 0 | 7 | 0 | 0 | 39 | 0 | 0 | 53 |
| O=C(Nc1n[nH]c2nc(-c3ccccc3O)ccc12)C1CC1 [SB-711880] | 0 | 0 | 43 | 0 | 0 | 31 | 5 | 25 | 40 | 34 |
| COc1cccc2c(-c3ccncc3)c(-c3ccc(F)cc3)nn12 [GW468513] | 0 | 0 | 0 | 0 | 3 | 15 | 0 | 1 | 0 | 19 |
| Cc1cccc(Nc2nc(NCCN)ncc2C(N)=O)c1 [GSK1292139] | 44 | 0 | 39 | 7 | 0 | 0 | 0 | 9 | 94.9 | 55 |
